Data reported in the supplement of paper PMC6555819.

How the values were obtained:
Experiment in all cases: PBM binding z-score (relative to random genomic background probes); higher = stronger binding; sequences stand for … in GC…GCGATTGACAGCGTAGAATGAAGG
[1] = tested on: FXR:RXRa (NR concentration 270 nM, RXRa partner concentration 90 nM)
In short: (§1)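 Scanned fluorescence from custom Agilent 4×180K protein-binding microarrays was regression-normalized. Binding z-scores use random background probes as reference. Ligand-free nuclear receptor dimers were incubated on the arrays for 1 h and detected with antibodies against each partner (one per run).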

[2] = tested on: LXRa:RXRa (NR concentration 270 nM, RXRa partner concentration 90 nM)
In short: as §1

[3] = tested on: LXRa homodimer (NR concentration 270 nM)
In short: as §1

[4] = tested on: LXRb:RXRa (NR concentration 270 nM, RXRa partner concentration 90 nM)
In short: as §1

[5] = tested on: LXRb homodimer (NR concentration 270 nM)
In short: as §1

[6] = tested on: PPARa:RXRa (NR concentration 270 nM, RXRa partner concentration 90 nM)
In short: as §1

[7] = tested on: PPARg:RXRa (NR concentration 180 nM, RXRa partner concentration 90 nM)
In short: as §1

[8] = tested on: PPARg:RXRa 270nM:90nM, anti-RXR (NR concentration 270 nM, RXRa partner concentration 90 nM)
In short: as §1

[9] = tested on: PPARg:RXRa 30nM:10nM, anti-RXR (NR concentration 30 nM, RXRa partner concentration 10 nM)
In short: as §1

[10] = tested on: PPARg:RXRa 90nM:30nM, anti-RXR (NR concentration 90 nM, RXRa partner concentration 30 nM)
In short: as §1

[11] = tested on: PPARg:RXRa DBDmut IVT, anti-RXR (DBD mutation: RXRa K156A/R161A, NR concentration 270 nM, RXRa partner concentration 90 nM)
In short: as §1

[12] = tested on: PPARg:RXRa IVT, anti-PPARg (NR concentration 270 nM, RXRa partner concentration 90 nM)
In short: as §1

[13] = tested on: PPARg DBDmut:RXRa IVT, anti-PPARg (DBD mutation: PPARg1 K132A/R137A, NR concentration 270 nM, RXRa partner concentration 90 nM)
In short: as §1

[14] = tested on: PPARg DBDmut IVT, anti-PPARg (DBD mutation: PPARg1 K132A/R137A, NR concentration 270 nM)
In short: as §1

[15] = tested on: PPARg homodimer (NR concentration 180 nM)
In short: as §1

[16] = tested on: PXR:RXRa (NR concentration 270 nM, RXRa partner concentration 90 nM)
In short: as §1

[17] = tested on: PXR homodimer (NR concentration 270 nM)
In short: as §1

[18] = tested on: RARa:RXR (NR concentration 270 nM, RXRa partner concentration 90 nM)
In short: as §1

[19] = tested on: RARa homodimer (NR concentration 270 nM)
In short: as §1

[20] = tested on: RARb:RXRa (NR concentration 270 nM, RXRa partner concentration 90 nM)
In short: as §1

Sequence	PBM binding z-score [1]	PBM binding z-score [2]	PBM binding z-score [3]	PBM binding z-score [4]	PBM binding z-score [5]	PBM binding z-score [6]	PBM binding z-score [7]	PBM binding z-score [8]	PBM binding z-score [9]	PBM binding z-score [10]	PBM binding z-score [11]	PBM binding z-score [12]	PBM binding z-score [13]	PBM binding z-score [14]	PBM binding z-score [15]	PBM binding z-score [16]	PBM binding z-score [17]	PBM binding z-score [18]	PBM binding z-score [19]	PBM binding z-score [20]
CGAACTAGGTCAGTACAGGACAGTGAAGGATGAT	1.58	1.83	-0.0342	0.493	-0.478	3	4.93	4.25	1.71	3.39	7.48	7.01	0.814	0.573	1.07	0.911	-0.456	0.671	0.153	3.04
GGAACGAGGGCATTCGAGTTTATAGCATGGCGAT	1.12	4.61	0.296	0.629	-0.537	1.57	0.982	0.798	-0.0706	0.209	2.91	2.31	-0.439	-0.834	-0.0637	5.87	7.33	1.14	-0.16	1.9
ATATGTAGGTTAAGGGACATTCAGGTTGGTTCGC	0.93	1.06	0.514	0.945	0.703	3.79	6.5	6.51	4.44	6.65	6.93	6.99	1.67	1.87	1.9	0.934	0.687	1.15	1.63	1.57
CCAGACAGGTGAGAAGGTAACTTAGCCTCGATTA	0.0387	0.133	-0.108	0.0826	-0.355	0.501	0.351	0.351	-0.0164	0.0696	0.936	0.458	0.104	-0.619	1.19	-0.169	0.402	0.0746	0.973	0.689
ACTTACGGGTGAACGAGGTTATAGCACGCGTATA	0.972	1.28	0.16	1.21	-0.375	2.36	1.73	1.35	0.333	0.745	2.06	2.61	0.498	1.4	0.965	1.75	0.287	2.01	0.821	1.19
CCTAGCAGGCCAGGGTCACTCATGCATTTCGCTT	1.41	1.5	-0.432	1.72	-0.832	2.91	0.947	1.24	-0.332	0.442	-0.158	1.27	-1.04	-1.56	0.688	2.19	-0.121	2.67	-0.129	2.38
GCTATTAGTTGAAAGGGCAGCCGAATGATTCTCG	0.117	0.132	-0.239	0.0989	-0.467	1.69	1.92	3.53	1.46	3.05	0.343	0.268	-0.735	-0.14	0.871	0.09	0.28	0.515	0.871	1.78
TTACGAAGGTGAAGGTCGTTGATCCCTCTGTAGA	2.35	1.9	-0.207	1.48	-0.709	2.66	2.48	3.86	2.7	3.16	1.43	2.62	0.0113	-0.332	0.462	1.58	-0.113	1.68	-0.46	2.23
ATCGAAAGGTCGTGGTGAGTATAGAGAAAGGGAA	5.04	4.49	0.646	3.78	1.75	5.5	4.16	4.2	1.54	3.12	1.03	2.12	1.47	1.03	1.89	3.3	0.954	3.84	1.77	4.27
CCGACTGGGGCATAAGGTTACTATAAGCCAGCCC	0.52	3.57	0.0863	1.26	-1.18	1.63	2.33	2.96	0.95	2.34	2.65	3.13	-0.815	-1.53	0.494	0.29	-0.23	0.911	-0.358	1.45
CCTGCTAGGTCAATGGCCAGCTAAAGCAGCTCGC	3.11	2.72	-0.17	1.39	-0.454	2.73	1.84	2.65	0.293	1.8	4.15	3.04	-1.08	-1.25	0.733	0.566	-0.775	1.31	-0.563	3.73
CAAACTAGGTCAAGAGGTCACAGTCCGCTTCCCG	6.79	5.84	4.4	4.97	1.01	6.61	10.2	8.35	7.25	8.69	8.51	8.53	3.61	2.62	6.23	5.99	1.56	7.64	2.8	5.67
AGAACGAGGGCAATGCGTTGATAGCACGGGTGGC	0.0853	0.264	-0.517	-0.19	-0.678	1.3	1.36	0.671	-0.109	0.215	2.94	2.57	1.12	0.0782	-0.251	0.219	0.111	0.271	-0.114	2.21
TGAACGAGGTTATAAGATCAGGGAACGTTGCAAA	1.41	1.2	-0.217	1.08	-0.589	2.56	1.16	1.5	0.646	1.06	0.0481	1.09	0.721	0.611	0.735	0.661	-0.0458	1.31	-0.0844	1.18
ATATGTAGGTTATCGGCTCATTCAGTTTGCGCAT	0.488	0.867	0.283	0.755	1.03	2.6	4.14	3.87	1.47	3.4	6.92	6.58	2.28	1.66	1.39	0.282	0.405	0.31	1.01	0.662
ACTATTAGTTGACTTAGGGCAACTGATACGACGC	0.17	0.0575	0.162	0.0522	0.38	0.0544	0.858	0.0451	0.501	0.431	-0.0413	0.813	1.58	1.31	0.722	0.176	0.201	0.431	0.297	1.01
CAAACTAGGTCACGAAAGGTCAAAGTCGAATGAC	7.74	8.37	7.89	7.46	2.8	6.76	10.7	8.68	7.48	8.74	8.54	9.04	3.28	2.22	5.79	7.14	2.95	7.8	3.54	5.84
CCGACTGGTGCAAAGGTTACCATACTCAGTACGA	0.595	1.59	0.244	1.89	-0.483	3.86	6.69	6.67	4.73	6.75	0.299	2.67	0.0281	-0.547	1.18	2.07	-0.109	2.87	0.34	1.96
CGTCCAAAGTCAAGGTCAGTGAAAGAGACTCGAA	2.34	2.12	0.643	1.74	0.209	2.8	0.614	1.04	0.0766	0.615	0.62	0.874	-0.185	-0.414	2.49	2.05	1.01	2.47	0.742	3.62
CGCACGAGGGCATGAGTTGATAGCAAATGCCGAT	0.564	0.295	-0.626	0.0671	-0.764	1.1	0.947	0.583	-0.123	0.22	1.88	1.02	-0.109	-0.507	0.288	0.438	-0.109	0.296	-0.714	2.09
AGTCAAAGTTCAGGACGTGGTAACGTAAAGCACG	3.46	3.57	0.963	1.49	0.114	3.12	4.28	4.75	2.07	3.71	-0.468	1.64	0.643	0.0633	1.68	2.15	0.643	1.86	0.703	4.15
ACTCGAAGGACAAAGGTCAGAGCTACGCCAGTGA	4.03	3.98	1.41	3.57	0.35	4.95	6.73	6.23	5.02	6.39	0.648	3.42	-0.0022	-0.263	2.57	3.58	0.743	4.28	0.861	4.7
CGAACTAGGTCAAGGACCGTGAATCTCCGCACGC	3.28	2.1	-0.026	1.26	-0.781	4.64	7.76	6.89	4.37	6.74	7.68	8.18	4.94	0.945	0.756	0.773	-0.365	1.63	-0.219	3.8
ACAGACAGGTGAGTGAAGGTATCTCAGCTGGACG	-0.3	-0.499	-0.504	-0.625	-0.39	0.116	0.581	-0.119	0.319	-0.0281	0.178	0.541	-0.168	-1.07	-0.226	-0.609	-0.293	-0.438	-0.61	0.255
CCTACTGGGCCAAGGTCATTGGTCAGTCAAAGCA	3.51	2.93	1.17	2.84	-0.423	4.01	4.31	4.6	1.68	3.55	3.94	4.88	-0.325	-0.629	1.86	3.62	1.12	3.85	0.172	3.56
TCGAGTAGGTTAGTCGGGGCATTCAACCAACATA	0.19	0.112	0.0145	0.776	-0.298	0.929	0.00295	1.16	1.41	1.11	2.51	2.16	-0.398	-0.896	-0.069	0.309	-0.2	0.545	0.0845	0.517
CCTTACGGGTCACTCCACGTTATAGCATCGGAGT	4.04	3.03	0.131	2.58	0.341	4.28	3.02	3.29	1.1	2.31	2.55	3.09	0.675	0.232	2.03	2.39	0.155	3.01	0.911	3.44
CCTACTGGGCCAAAAAGGTCATCGATGCCGATAA	3.69	4.2	2.69	4.33	0.178	4.93	4.32	4.61	2.07	4.04	3.54	4.4	-0.683	0.00778	3.39	4.69	1.58	5.26	2.06	4.53
GCTAGCAGTCCATTTGGGTCACTCAATGACGGGC	0.123	-0.125	-0.706	-0.0386	-0.905	0.937	0.41	0.105	-0.37	-0.0818	0.379	1.16	-1.16	-1.53	0.032	0.67	0.689	0.82	-0.831	0.88
